Screening results: PubChem BioAssay, National Center for Advancing Translational Sciences (NCATS)
Gal4-VP16 FLuc: Gal4-VP16 reporter inhibition counter-screen; Drosophila S2 Gal4-VP16 UAS-luciferase, luminescence, 20 h; 310,000 tested, 3.5% active; AID 2546; Potency, µM (doses to about 53.6 µM), actives largely listed as inhibitors;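 note: Gal4-VP16 expression switched on by copper sulfate through the metallothionein promoter; nearly all actives have a fitted effect of over 50% in size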
RORg inh: ROR gamma (mouse) transcription inhibition. Drosophila S2 Gal4-RORgamma UAS-luciferase reporter, 20 h. Potency, µM (top dose mostly 53.6 µM), usual class: inhibitors. 310,000 tested, 5.4% active. AID 2551; note: nearly all actives have a fitted effect of over 60% in size
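Schneider cells (Drosophila), stable Gal4 DBD–ROR gamma + UAS-luc; 1 hr cmpd preincubation; Cu2+ induction 700 uM final; 20 hr ambient; luminescence.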
DT40 TDP1 no CPT: qHTS for Inhibitors of human tyrosyl-DNA phosphodiesterase 1 (TDP1): qHTS in cells in absence of CPT; Potency, µM (top dose mostly 46.2 µM), usual class: inhibitors; AID 686978, 2013; 420,000 tested, 15% active; DT40 Tdp1-/- hTDP1 cells, no CPT, ATP luminescence, 48 h; note: nearly all actives have a fitted effect of over 55% in size
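Growth of hTDP1-complemented DT40 Tdp1-knockout cells is measured by ATP luminescence after at least 48 hr compound exposure at 37 °C, with DMSO substituting for the 20 nM CPT used in the parallel screen.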
ELG1 repair inh: blocks ELG1-dependent DNA repair in HEK293T cells; HEK293T ELG1-luciferase reporter, luminescence, 16 h; DNA damage induced by 5-fluorouridine; 330,000 tested, 2.3% active; Potency, µM (doses to about 46.1 µM), hits mostly inhibitors; AID 504467; note: nearly all actives have a fitted effect of over 55% in size
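HEK293T cells expressing luciferase-tagged ELG1 (2,000/well) received 5-Fluorouridine plus compound or DMSO for 16 hr at 37 °C. Luciferase was read by ONE-Glo luminescence after 30 min at room temperature.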
TDP1 cell CPT: growth inhibition of DT40 Tdp1-/-;hTDP1 cells with camptothecin (screen for TDP1 inhibitors); chicken DT40 Tdp1-/-;hTDP1 cells + 20 nM CPT, ATP luminescence, 48 h; Potency, µM (highest dose often 46.2 µM), hits mostly inhibitors; 420,000 tested, 12% active; note: nearly all actives have a fitted effect of over 55% in size
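Cell growth measured by CellTiter-Glo luminescence after a minimum 48 h, 37 C compound exposure with 20 nM CPT in Tdp1-knockout DT40 cells stably expressing hTDP1, seeded 400/well; qHTS titration format.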
12-LOX inh: blocks human arachidonate 12S-lipoxygenase; P18054; purified 12hLO, xylenol orange hydroperoxide absorbance; Potency, µM (highest dose often 108 µM), usual class: inhibitors; 580,000 tested, 1.1% active
Target sequence (P18054 whole entry, looked up): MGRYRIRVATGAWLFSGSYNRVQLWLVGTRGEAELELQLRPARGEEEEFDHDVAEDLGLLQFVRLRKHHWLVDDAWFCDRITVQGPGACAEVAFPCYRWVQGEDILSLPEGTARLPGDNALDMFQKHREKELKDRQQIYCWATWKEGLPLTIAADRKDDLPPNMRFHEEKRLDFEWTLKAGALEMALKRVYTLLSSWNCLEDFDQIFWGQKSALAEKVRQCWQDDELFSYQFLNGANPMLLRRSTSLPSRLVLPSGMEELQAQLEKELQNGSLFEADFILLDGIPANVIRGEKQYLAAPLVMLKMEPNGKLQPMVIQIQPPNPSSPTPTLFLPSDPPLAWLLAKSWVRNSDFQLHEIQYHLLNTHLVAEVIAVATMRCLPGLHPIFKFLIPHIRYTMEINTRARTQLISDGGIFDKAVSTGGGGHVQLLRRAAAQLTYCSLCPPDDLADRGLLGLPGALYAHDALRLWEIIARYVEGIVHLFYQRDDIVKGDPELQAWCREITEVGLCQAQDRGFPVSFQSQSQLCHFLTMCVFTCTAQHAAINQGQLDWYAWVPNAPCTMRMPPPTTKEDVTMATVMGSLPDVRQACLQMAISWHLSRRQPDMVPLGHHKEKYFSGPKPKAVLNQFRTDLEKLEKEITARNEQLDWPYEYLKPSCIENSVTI
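Hydroperoxide product was detected by ferrous iron/xylenol orange as the 573 to 405 nm absorbance ratio. Arachidonic acid at 40 uM (final) was turned over for 30 min at room temperature by 150 nM human 12hLO, pH 7.0 Hepes buffer, after 15 min compound preincubation.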
A number is an active result; n = inactive; u = inconclusive; x = no result given; ! = not confirmed by another sample. An excerpt weighted towards active compounds, which were near 15% of everything screened. Calls come from the whole dose curve; as a rule, active = well fitted curve in the direction sought with a large enough effect; inconclusive = small, poorly fitted or top-dose-only effect, or another doubt; inactive = no such curve, though single readings can be large; an effect the other way counts as inactive or inconclusive.

SMILES | Gal4-VP16 FLuc | RORg inh | DT40 TDP1 no CPT | ELG1 repair inh | TDP1 cell CPT | 12-LOX inh
CN(C)/C=C/C(=O)c1ccc(-c2ccc(Cl)cc2Cl)o1 | n | n | n | u | n | 1.6µM
Cc1ccc(C(=O)NC2CCCN(c3cc(-c4ccc(Cl)cc4)[nH]n3)C2)cn1 (configuration not stated) | x | x | x | x | x | n
COC[C@H]1C[C@@H](NCC(C)C)[C@H](O)[C@@H]1O | x | x | x | x | x | n
Cc1ccc(CC(=O)NCC(c2ccco2)N(C)C)cc1C (configuration not stated) | n | n | n | n | n | n
CCOc1ccc(CCN2C(=S)N([C@@H](Cc3ccc(O)cc3)CN3CCC[C@@H]3CN3C(=S)NC[C@@H]3Cc3ccccc3)C[C@@H]2Cc2ccccc2)cc1 | x | x | u | x | u | n
CCCn1c(C)cc(C(=O)CN2C(=O)NC3(CCCCCC3)C2=O)c1C | x | x | 6.5µM | x | 10µM | n
CN(C)C(=O)c1cccc(-c2cc(NC=O)c3ncc(-c4ccc(F)cc4)n3c2)c1 | x | x | 16µM | x | u | n
CCCCCCCCNS(=O)(=O)CCNCCc1ccccc1 | x | x | u | x | n | n
CCOc1ccc(CCN2C(=S)N([C@@H](CC(C)C)CN3CCCC3CN3C(=S)NC[C@@H]3CC(C)C)C[C@@H]2Cc2ccccc2)cc1 (some centres not stated) | x | x | 18.4µM | x | 16.4µM | 14.1µM
Cc1ccc2nc(SCC(=O)N3CCOCC3)[nH]c2c1 | u | n | n | u | n | n
O=C(NCc1cccc(F)c1)c1cccc2c1C(=O)c1ccc(N3CCCC3)cc1S2(=O)=O | x | x | 11.6µM | u | u | x
CCC(=O)N1CCN(c2oc(/C=C/c3ccc(OC)cc3)nc2C#N)CC1 | x | x | x | x | x | n
CC(C)C(NC(=O)c1c(F)cccc1F)C(=O)NCc1cnn(-c2ccccc2)c1 (configuration not stated) | x | x | x | x | x | n
Cc1cc2ccccc2n1CCNC(=O)c1ccc2ccccc2c1 | x | x | x | x | x | n
CCOC(=O)C1(C)C=C(Nc2cccc(C)c2)C(=O)N1c1ccccc1 (configuration not stated) | x | x | 18.4µM | x | u | n
C=Cc1ccc(Cn2nc(-c3ccc(C)c(S(=O)(=O)N4CCCC4)c3)ccc2=O)cc1 | x | x | x | x | x | n
CC1(CC(=O)N/N=C/c2cc(Br)c(O)cc2O)OCCO1 | n | 10µM | u | n | u | n
O=C(NCc1ccccc1)C1CCC(CNS(=O)(=O)c2ccc(Br)s2)CC1 (configuration not stated) | x | x | n | x | n | n
CC1(Cc2ccc3c(c2)OCO3)C(=O)Nc2c(Cl)ccc(Cl)c21 (configuration not stated) | x | x | 23µM | x | u | n
CCOC(=O)c1c(C)n(S(=O)(=O)c2ccc(C)cc2)c2ccc(NS(=O)(=O)c3ccc(C)cc3)cc12 | x | x | 21µM | x | 18µM | u
COC(=O)N/N=C/C(C)=C/c1ccccc1 | x | x | x | x | x | n
CC(C)NC(=O)Cn1nnc(-c2ccccc2)c1COc1ccc2ccccc2c1 | x | x | u | x | 15µM | n
CN1C(=O)CCc2cc(NC(=O)Cc3ccccc3Cl)ccc21 | x | x | x | x | x | n
CCOC(=O)c1ccc(NC(=O)N2Cc3[nH]cnc3C[C@H]2c2nc(-c3ccc(C)cc3)no2)cc1 | x | x | x | x | x | n
CCOC(=O)c1ccc(S(=O)(=O)N2CCN(C(=O)CSc3nc4ccccc4o3)CC2)cc1 | n | n | 12µM | u | 12µM | n
SMILES | Gal4-VP16 FLuc | RORg inh | DT40 TDP1 no CPT | ELG1 repair inh | TDP1 cell CPT | 12-LOX inh
Cc1ccc(NC(=O)Cn2ccn3nc(-c4ccc(F)cc4)c(CO)c3c2=O)cc1Cl | x | x | x | x | x | n
CCc1ccc(CN(Cc2cn[nH]c2-c2ccc(OC)cc2)C(=O)Nc2ccc(C)c(F)c2)cc1 | x | x | 18µM | x | 21µM | n
CCCC1=NN(C(=O)C(=O)Nc2ccc(Br)cc2)C(O)(C(F)(F)F)C1 (configuration not stated) | 5.01µM | 0.794µM | 4.61µM | n | 4.11µM | u
N#Cc1ccccc1NC(=O)C1CCCC1 | x | x | x | x | x | n
CCC(C)Sc1ccc(-c2nc3cc(C)ccn3c2NC2CCCCC2)cc1 (configuration not stated) | x | x | 15µM | n | 23µM | 35µM!
CNC(=O)CCN(C)C(=O)Nc1ccc(C(F)(F)F)cc1 | x | x | x | x | x | n
